Assay [1] concerns the target Mitogen-activated protein kinase 10 (Mus musculus) (UniProt Q61831). Nature of the assay: JNK3 AlphaScreen Assay (AID 530; active means well fitted curve in either direction with a large enough effect, not every such curve was filed as active;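 further: kinase came from lysate of stimulated human HepG2 cells; signal reports phosphorylation of biotinylated GST-cJun 1-79 at Ser73 with 10 µM ATP; on the % scale 0 is the no-effect control and ±100 the full control effect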). In outline: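 Phosphorylation of biotinylated GST-cJun(1-79) at Ser73 is measured by AlphaScreen proximity luminescence. Enzyme is JNK3 in HepG2 lysates activated with interleukin-1beta and tumor necrosis factor alpha; ATP is 10 uM final.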
A short description of assay [2]: Cell Viability - N2a (AID 540).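 Further: plate controls were DMSO alone for no effect and tamoxifen control for full effect; nearly all actives have a fitted effect of over 45% in size.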 The following applies: N2a mouse neuroblastoma cell viability; at 92.2 µM (top of the series). In outline:
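CellTiter-Glo ATP luminescence, read 20 min after reagent at room temperature, reported viability following 40 h compound treatment at 37 °C. N2a mouse neuroblastoma cells seeded 1500/well; Hill equation gave AC50.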

The nature of assay [3]: Cell Viability - NIH 3T3 (AID 541).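 Further: cells exposed to compound for 40 hours; plate controls were DMSO alone for no effect and tamoxifen positive control for full effect; nearly all actives have a fitted effect of over 25% in size.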 In outline:
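Intracellular ATP (CellTiter-Glo luminescence, 20 min at room temperature) measured after 40 hr compound exposure at 37 °C of 1000 NIH 3T3 mouse fibroblasts/well in complete medium; AC50 derived by Hill-equation modelling of qHTS concentration-response curves.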

Assay [4] in a line: Cell Viability - HUV-EC-C (AID 542).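 Further: cells exposed to compound for 40 hours; on the % scale 0 is the no-effect control and ±100 the full control effect; nearly all actives have a fitted effect of over 35% in size.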 The method, boiled down:
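CellTiter-Glo luminescence measured ATP loss in HUV-EC-C cells (1000/well) after 40 hr compound exposure at 37 °C, in complete culture medium. Concentration-response data were Hill-fitted to give AC50.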

Assay [5] can be described thus: Cell Viability - H-4-II-E (AID 543).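 Further: cells exposed to compound for 40 hours; on the % scale 0 is the no-effect control and ±100 the full control effect; nearly all actives have a fitted effect of over 35% in size.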 The method, boiled down:
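CellTiter-Glo luminescence (intracellular ATP) measured after 40 h compound exposure at 37 °C in H-4-II-E rat hepatoma cells seeded at 1500/well. Values are AC50s fitted with the standard Hill equation.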

A short description of assay [6]: Cell Viability - Renal Proximal Tubule (AID 545).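 Further: cells exposed to compound for 40 hours; nearly all actives have a fitted effect of over 40% in size.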 In outline:
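Luminescent ATP signal (CellTiter-Glo) served as the viability read-out after 40 hr compound exposure of freshly isolated rat proximal tubule cells at 37 °C. Concentration-dependent ATP loss was fitted with the Hill equation to give AC50.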

Assay [7] can be described thus: Cell Viability - Mesenchymal (AID 546).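 Further: cells exposed to compound for 40 hours before reading.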 Conditions: mesenchymal cells viability, qHTS; at 91.7 µM (top of the series). In outline: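 In this qHTS cytotoxicity format, glomerulus-derived human mesenchymal kidney cells received compound for 40 hr, then luciferase-based ATP quantitation. Concentration-response data were fitted with the Hill equation.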
On the technique in general: qHTS replaces the single test concentration by a dilution series.

In assay [8] the target is 3',5'-cyclic-AMP phosphodiesterase 4B (Homo sapiens) (UniProt Q07343). The assay is described as follows: qHTS Assay for Inhibitors of PDE-IV (AID 607; active means well fitted activation curve with a large enough effect in the main read-out, with a control signal flat, not every such curve was filed as active; further: % of control where 0% means no effect). In outline: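 Cell-based read-out of cAMP via a modified cyclic nucleotide-gated channel and membrane potential dye (535/590 nm) in HEK293 cells expressing PDE4 endogenously. Compounds tested up to 22.9 uM final; 100 uM RO 20-1724 reference.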
3',5'-cyclic-AMP phosphodiesterase 4B (Homo sapiens), sequence (Q07343 whole entry, looked up): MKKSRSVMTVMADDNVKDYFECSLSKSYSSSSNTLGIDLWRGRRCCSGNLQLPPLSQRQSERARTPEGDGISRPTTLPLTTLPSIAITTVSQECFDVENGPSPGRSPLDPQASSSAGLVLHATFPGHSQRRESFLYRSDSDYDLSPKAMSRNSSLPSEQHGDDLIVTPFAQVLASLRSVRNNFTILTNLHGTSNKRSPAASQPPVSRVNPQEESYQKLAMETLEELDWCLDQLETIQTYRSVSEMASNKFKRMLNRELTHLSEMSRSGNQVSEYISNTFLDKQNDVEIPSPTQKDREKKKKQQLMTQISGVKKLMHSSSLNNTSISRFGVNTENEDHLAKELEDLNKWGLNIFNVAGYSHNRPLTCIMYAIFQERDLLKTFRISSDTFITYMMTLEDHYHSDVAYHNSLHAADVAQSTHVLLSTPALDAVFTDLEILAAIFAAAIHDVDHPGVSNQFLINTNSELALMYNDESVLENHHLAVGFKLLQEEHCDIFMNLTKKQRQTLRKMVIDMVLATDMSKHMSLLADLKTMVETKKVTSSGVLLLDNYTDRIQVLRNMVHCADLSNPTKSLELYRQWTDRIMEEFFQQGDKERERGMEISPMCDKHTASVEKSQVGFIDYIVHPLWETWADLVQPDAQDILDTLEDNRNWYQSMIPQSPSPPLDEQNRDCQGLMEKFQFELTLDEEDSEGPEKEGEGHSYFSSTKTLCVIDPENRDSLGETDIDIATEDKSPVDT

Assay [9] can be described thus: Cellular Toxicity (caspase-3) HepG2 (AID 654).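 Further: cells exposed to compound for 16 hours before reading; 0% = DMSO alone and 100% = caspase signal from 100 µM tamoxifen.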 In outline: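 Caspase 3/7 activation is measured as a luminescence increase (aminoluciferin substrate) after 16 h compound exposure of human hepatocarcinoma HepG2 cells. AC50 values are Hill fits, scaled between DMSO baseline and 100 uM tamoxifen stimulation.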
Assay [10] in a line: Cellular Toxicity (caspase-3) Jurkat (AID 655).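 Further: cells exposed to compound for 16 h at 37 °C before reading.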 The following applies: Jurkat caspase-3 activation, luminescence; caspase-3 activation: at 92.2 µM (top of the series), DMSO = 0%, tamoxifen = 100%. In outline:
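5000 Jurkat cells/well; compound 16 hr, 37 °C; Caspase-Glo 3/7 added, 20 min RT; luminescence read. Norm: DMSO = 0%, tamoxifen 100 uM = 100%. AC50, Hill model.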

Assay [11] is described as follows: Cellular Toxicity (caspase-3) HUV-EC-C (AID 656). The method, boiled down: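 qHTS; HUV-EC-C, 1000 cells/well; 5 hr settle, 16 hr cmpd, 37°C; Caspase-Glo 3/7, 20 min RT; luminescence. Norm: DMSO = 0%, tamoxifen 100 uM = 100%. Hill-fit AC50.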
The nature of assay [12]: Cellular Toxicity (caspase-3) SHSY5Y (AID 657).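 Further: cells exposed to compound for 16 hours at 37 °C.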 The method, boiled down: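 qHTS, SH-SY5Y, 1500 cells/well, 5 h pre-incubation 37 °C; compound 16 h 37 °C; Caspase-Glo 3/7 1 h RT; luminescence. Norm.: DMSO = 0, 10 uM staurosporine = 100%. Hill fit → AC50.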
The nature of assay [13]: Cellular Toxicity (caspase-3) BJ (AID 658).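 Further: cells exposed to compound for 16 hours; 0% = DMSO basal and 100% = 10 µM staurosporine.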 The method, boiled down:
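Plated BJ cells (1000/well) rested 5 hr, received compound for 16 hr at 37 °C, then Caspase-Glo 3/7 reagent for 1 hr at room temperature before luminescence reading.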

Assay [14] can be described thus: Cellular Toxicity (caspase-3) MRC-5 (AID 659).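 Further: 0% = DMSO basal and 100% = 10 µM staurosporine.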 The method, boiled down: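 Apoptosis readout in MRC-5 cells: luciferase light generated after caspase 3/7 cleaves a peptide-aminoluciferin substrate, measured post 16 hr compound incubation at 37 °C.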
The nature of assay [15]: Cellular Toxicity (caspase-3) H-4-II-E (AID 663).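 Further: cells exposed to compound for 16 hr before readout.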 The method, boiled down:
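Caspase 3/7 activation measured in H-4-II-E cells in complete culture medium after 16 hr treatment at 37 °C, using luciferase-coupled substrate readout; AC50 values come from Hill-equation fits of normalized concentration-response data.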

Assay [16] in a line: Cellular Toxicity (caspase-3) Hek293 (AID 664).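 Further: cells exposed to compound for 16 h at 37 °C before readout.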 In outline:
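Concentration-response qHTS: caspase 3/7 activation measured by luminescent aminoluciferin substrate cleavage after 16 h compound exposure of Hek 293 cells. AC50 from Hill equation, with DMSO as basal and 100 uM tamoxifen as 100%.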

A short description of assay [17]: Cellular Toxicity (caspase-3) N2a (AID 665).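 Further: compound exposure lasted 16 h at 37 °C before readout.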 The method, boiled down:
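Caspase-3/7 activation measured as luminescence from Caspase-Glo reagent (1 h, room temperature) after 16 h compound exposure of mouse N2a cells. AC50 values from Hill-equation concentration-response, scaled between DMSO and 10 uM staurosporine.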

In assay [18] the target is Glucocorticoid receptor (Homo sapiens) (UniProt P04150). The assay is described as follows: GR-GFP Redistribution (AID 450;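 active means compounds whose dose series gives a full or clear partial fitted curve of increased nuclear translocation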; further: potency means the concentration at half of the fitted maximal effect). Conditions: U2OS GR-GFP nuclear translocation, laser cytometry, 2 h.
Glucocorticoid receptor (Homo sapiens), sequence (P04150 whole entry, looked up): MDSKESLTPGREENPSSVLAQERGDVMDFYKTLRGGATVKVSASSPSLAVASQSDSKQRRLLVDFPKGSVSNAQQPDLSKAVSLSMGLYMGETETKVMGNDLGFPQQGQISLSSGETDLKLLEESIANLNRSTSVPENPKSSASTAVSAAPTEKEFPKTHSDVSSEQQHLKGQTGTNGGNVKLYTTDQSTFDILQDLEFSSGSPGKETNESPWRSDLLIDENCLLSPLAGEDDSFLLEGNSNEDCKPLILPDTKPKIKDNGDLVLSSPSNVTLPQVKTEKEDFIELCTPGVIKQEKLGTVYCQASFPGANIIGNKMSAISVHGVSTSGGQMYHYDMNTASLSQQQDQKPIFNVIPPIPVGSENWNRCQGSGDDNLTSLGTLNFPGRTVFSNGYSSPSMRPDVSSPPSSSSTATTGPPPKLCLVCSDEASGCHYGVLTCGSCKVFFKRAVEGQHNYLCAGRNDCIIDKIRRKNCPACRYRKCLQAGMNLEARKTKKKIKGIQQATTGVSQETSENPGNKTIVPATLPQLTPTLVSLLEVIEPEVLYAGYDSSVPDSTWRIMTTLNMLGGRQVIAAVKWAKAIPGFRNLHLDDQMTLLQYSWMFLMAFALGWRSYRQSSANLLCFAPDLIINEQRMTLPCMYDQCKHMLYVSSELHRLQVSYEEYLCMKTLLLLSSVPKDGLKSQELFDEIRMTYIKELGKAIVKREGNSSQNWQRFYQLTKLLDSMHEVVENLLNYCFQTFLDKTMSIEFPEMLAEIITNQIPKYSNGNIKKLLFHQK
For assay [19] the target is unchanged. Nature of the assay: GR-EFC Redistribution (AID 451; calls by dose curve; further: potency means the concentration at half of the fitted maximal effect). The following applies: CHO-K1 GR-EFC translocation, beta-gal luminescence, 2 h. The method, boiled down:
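CHO-K1 cells stably expressing nuclear-localized β-gal enzyme acceptor and GR fused C-terminally to the enzyme donor fragment; ligand-driven nuclear translocation restores β-gal by complementation. Compounds titrated up to 46 uM final, 2 h at 37 °C; luminescence read.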

The nature of assay [20]: Cell Viability - SH-SY5Y (AID 544).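 Further: cells exposed to compound for 40 hours; nearly all actives have a fitted effect of over 55% in size.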 Conditions: SH-SY5Y neuroblastoma cell viability; at 92.2 µM (top of the series). In outline: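 Cytotoxicity measured via ATP-dependent luciferase luminescence (CellTiter-Glo) following 40 h, 37 °C exposure of 1500 SH-SY5Y cells per well. Concentration-response data were fitted with the standard Hill equation to give AC50.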

Values joined by “and” are separate entries in the source; they are usually repeats but may differ in a detail not shown here. Equal entries are not always repeated. A number with no mark means an inactive call. Records with an inconclusive call do not appear. Active and inactive are the calls of the source. Unless noted, the call rests on the fitted dose curve; in most records, active means well fitted curve in the direction sought with a large enough effect; inconclusive means small, poorly fitted or top-dose-only effect, or another doubt; inactive means no such curve, though single readings can be large; an effect the other way counts as inactive or inconclusive.

In the case of `CCOc1ccc2c(c1)C(C)=CC(C)(C)N2`, the call in [1], in [3], in assay [6], in assay [8], in assay [9] and in assay [11] was inactive. The compound was classed as inactive in assay [12], in assay [13], in [14], in [15], in assay [16] and in assay [17]. The activity change, negative = cytotoxicity was -9.52% in assay [2] and 9.89% in assay [7]. Also, the Potency result in [4] and in [5] was “inactive” in each case. Also, the caspase-3 activation in [10] is 15.7%.

`C[C@]12C=CC(=O)C=C1CC[C@@H]1[C@@H]2[C@@H](O)C[C@@]2(C)[C@H]1CC[C@]2(O)C(=O)COC(=O)CCC(=O)O`: in [18], the Potency was 0.0285 µM (active).

Take `CCCC(=O)Nc1ncnc2c1ncn2[C@@H]1O[C@@H]2COP(=O)(O)O[C@H]2[C@H]1OC(=O)CCC`: the Potency was > 46 µM and > 20.6 µM in assay [18]; above 46 µM in assay [19]. Further, in assay [1], the call was inactive.

For `CC(C)=O`, the outcome in assay [1], in assay [3], in assay [6], in [9], in [11] and in [12] was inactive. Besides, the compound was called inactive in assay [13], in assay [14], in [15], in assay [16] and in [17]. The activity change, negative = cytotoxicity is -2.26% in assay [2] and -1.45% in [7]. In addition, the Potency entry in [4] and in [5] was “inactive” each time. For the same compound, the viability change, negative = cytotoxic in assay [20] was -5.22%. Also, the caspase-3 activation in assay [10] was -1.17%.

Turning to `CN(C)CCCN1c2ccccc2C(C)(C)c2ccccc21`, the Potency is above 46 µM in assay [18] and above 9.22 µM in assay [19]. Further, the activity change, negative = inhibition in assay [1] is -0.792% [at 11.4 µM]. In assay [8], the result was inactive.

As to `Cc1onc(-c2ccccc2)c1C(=O)N[C@@H]1C(=O)N2[C@@H]1SC(C)(C)[C@@H]2C(=O)O`, the Potency in assay [18] is above 20.6 µM.

`CC(Cc1ccc(O)c(O)c1)C(C)Cc1ccc(O)c(O)c1` (stereo not drawn): the Potency in assay [18] is above 20.6 µM.

`Cc1c(C)c2c(c(C)c1O)CC[C@@](C)(CCC[C@@H](C)CCC[C@@H](C)CCCC(C)C)O2`: the Potency in assay [18] and in assay [19] was above 20.6 µM each time. For the same compound, the compound was classed as inactive in [8].

Consider `CCCCCCCC/C=C\CCCCCCCC(=O)O`, for which the outcome in assay [1], in assay [3], in [6], in assay [9], in assay [11] and in assay [12] was inactive. For the same compound, the result in assay [13], in assay [14], in assay [15], in [16] and in [17] was inactive. Further, the activity change, negative = cytotoxicity in assay [2] is -2.98%; in assay [7], 16.2%. The Potency entry in assay [4] and in assay [5] was “inactive” in each case. Besides, the viability change, negative = cytotoxic in assay [20] was 3.98%. For the same compound, the caspase-3 activation in assay [10] was 1.62%.

For `CC1(C)S[C@@H]2[C@H](NC(=O)[C@@H](NC(=O)N3CCNC3=O)c3ccccc3)C(=O)N2[C@H]1C(=O)O`, the Potency in assay [18] and in assay [19] was above 20.6 µM throughout. Further, the compound was classed as inactive in assay [1] and in assay [8].

As for `O=S(=O)(O)O`, the compound was called inactive in [1], in assay [3], in assay [6], in assay [9], in assay [11] and in assay [12]. For the same compound, the call in [13], in assay [14], in assay [15], in assay [16] and in assay [17] was inactive. Further, the activity change, negative = cytotoxicity in [2] was -3.09% and 7.28%; in assay [7], -5.83% and 4.47%. Moreover, the Potency entry in assay [4] and in [5] was “inactive” each time. Further, the viability change, negative = cytotoxic in assay [20] is 2.52% and 9.94%. For the same compound, in [10], the caspase-3 activation is 4.57% and 0.977%.

For the compound `CC(=O)OCC(=O)[C@@]12OC3(CCCC3)O[C@@H]1C[C@H]1[C@@H]3CCC4=CC(=O)C=C[C@]4(C)[C@@]3(F)[C@@H](O)C[C@@]12C`, the Potency in assay [18] was 0.000571 µM (active).

`CC1(C)S[C@@H]2[C@H](NC(=O)Cc3ccccc3)C(=O)N2[C@H]1C(=O)O`: the Potency in assay [18] and in assay [19] was above 20.6 µM in each case. For the same compound, the compound was called inactive in [1] and in assay [8].

As to `CCOC(C)=O`, the compound was classed as inactive in assay [1], in [3], in assay [6], in [9], in assay [11] and in assay [12]. Besides, the result in [13], in assay [14], in assay [15], in assay [16] and in assay [17] was inactive. Also, the activity change, negative = cytotoxicity was 9.44% in assay [2] and 10.1% in assay [7]. For the same compound, the Potency entry in [4] and in [5] was “inactive” throughout. Also, the viability change, negative = cytotoxic in [20] is -3.69%. For the same compound, the caspase-3 activation in assay [10] is -0.547%.

In the case of `O=C(O)CC/C=C\CC[C@H]1[C@@H](N2CCCCC2)[C@@H](O)C[C@@H]1OCc1ccc(-c2ccccc2)cc1`, the Potency in assay [18] and in assay [19] was above 46 µM each time. Further, the compound was called inactive in assay [1] and in [8].

For the compound `Cc1ccccc1`, the result in assay [1], in assay [3], in [6], in assay [9], in assay [11] and in [12] was inactive. Also, the compound was classed as inactive in assay [13], in assay [14], in [15], in assay [16] and in assay [17]. The activity change, negative = cytotoxicity in [2] was 5.04% and 4.17%; in [7], 6.68% and 3.68%. Besides, the Potency entry in [4] and in assay [5] was “inactive” each time. In addition, the viability change, negative = cytotoxic in assay [20] was -8.19% and -6.58%. For the same compound, in [10], the caspase-3 activation was -1.43% and -0.873%.

`CN1Cc2c(N)cccc2C(c2ccccc2)C1` (stereo not drawn): the Potency in [18] was above 20.6 µM.

As for `CN=C(NC#N)Nc1ccc(C2=NNC(=O)C[C@@H]2C)cc1`, the result in assay [1] and in [8] was inactive.

In the case of `Nc1ccn([C@H]2CS[C@@H](CO)O2)c(=O)n1`, the result in [1], in assay [3], in assay [6], in assay [9], in [11] and in assay [12] was inactive. The compound was called inactive in assay [13], in assay [14], in assay [15], in [16] and in assay [17]. Further, the activity change, negative = cytotoxicity in [2] was -5.31%; in [7], 7.61%. Further, the Potency entry in assay [4] and in [5] was “inactive” throughout. Further, the viability change, negative = cytotoxic in assay [20] is 1.14%. For the same compound, the caspase-3 activation in assay [10] was -0.771%.

The values above are taken from PubChem BioAssay (NCATS).
